In PubChem BioAssay AID1159580 (chemical genetic matrix, 2015):
“And” between values parts separate entries of the source, which are not always exact repeats. Equal values may be shown once. Among all 5,500 compounds or so, about 2,000 (36%) were called active. Roughly 18% stayed inconclusive and do not appear here. No stated cut-off is given here; in the data, active means normalized growth mostly below about 0.91 (no sharp cut-off); inconclusive means no clear call, values can overlap the other calls; inactive means mostly above about 0.92. The list shows a part of the results.

Assay: chemical genetic growth profiling, strain panel (AID 1159580);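 further: tested at 20 µM; growth read once vehicle control cultures reached saturation at 30 °C; 1 = growth at the plate median or of vehicle wells; lower values mean less growth of the strain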
Conditions: growth OD

Measured: normalized growth

Cn1c(=O)c2[nH]cnc2n(C)c1=O
inactive: S. cerevisiae deletion strains, locus YJR066W, strain TOR1, hits give low values 0.959 | S. cerevisiae deletion strains, locus YKL009W, strain mrt4, hits give low values 0.98 | S. cerevisiae deletion strains, locus YKL068W, hits give low values 0.992 | S. cerevisiae deletion strains, locus YKL085W, strain MDH1 (second series), hits give low values 0.982 | S. cerevisiae deletion strains, locus YKL085W, strain MDH1, hits give low values 0.982 | S. cerevisiae deletion strains, locus YKL160W, strain elf1, hits give low values 1.04 | S. cerevisiae deletion strains, locus YKL190W, strain CNB1, hits give low values 0.996 | S. cerevisiae deletion strains, locus YKR001C, strain vps1, hits give low values 0.971 | S. cerevisiae deletion strains, locus YKR026C, strain gcn3, hits give low values 1.01 | S. cerevisiae deletion strains, locus YKR091W, strain srl3, hits give low values 1.02 | S. cerevisiae deletion strains, locus YLL001W, strain dnm1, hits give low values 1.01 | S. cerevisiae deletion strains, locus YLL026W, hits give low values 1.02 | S. cerevisiae deletion strains, locus YLL041C, strain sdh2, hits give low values 1.01 | S. cerevisiae deletion strains, locus YLR027C, strain aat2, hits give low values 1.02 | S. cerevisiae deletion strains, locus YLR039C, strain RIC1, hits give low values 0.982 | S. cerevisiae deletion strains, locus YLR058C, strain SHM2, hits give low values 0.988 | S. cerevisiae deletion strains, locus YLR102C, strain apc9, hits give low values 0.977 | S. cerevisiae deletion strains, locus YLR113W, strain HOG1, hits give low values 0.99 | S. cerevisiae deletion strains, locus YLR221C, strain rsa3, hits give low values 1.02 | S. cerevisiae deletion strains, locus YLR258W, strain gsy2, hits give low values 1.02 | S. cerevisiae deletion strains, locus YLR262C, strain YPT6 (second series), hits give low values 1 | S. cerevisiae deletion strains, locus YLR262C, strain YPT6, hits give low values 0.993 | S. cerevisiae deletion strains, locus YLR268W, strain sec22, hits give low values 0.941 | S. cerevisiae deletion strains, locus YLR320W, strain mms22, hits give low values 1.01 | S. cerevisiae deletion strains, locus YLR330W, strain CHS5, hits give low values 0.992 | S. cerevisiae deletion strains, locus YLR342W, strain FKS1 (second series), hits give low values 0.99 | S. cerevisiae deletion strains, locus YLR342W, strain FKS1, hits give low values 1.02 | S. cerevisiae deletion strains, locus YLR357W, strain rsc2, hits give low values 1.01 | S. cerevisiae deletion strains, locus YLR370C, strain arc18, hits give low values 1.03 | S. cerevisiae deletion strains, locus YLR371W, strain rom2, hits give low values 0.968 | S. cerevisiae deletion strains, locus YLR384C, strain iki3, hits give low values 1.01 | S. cerevisiae deletion strains, locus YLR418C, strain cdc73, hits give low values 0.971 | S. cerevisiae deletion strains, locus YML016C, strain PPZ1, hits give low values 0.989 | S. cerevisiae deletion strains, locus YML032C, strain rad52, hits give low values 0.971 | S. cerevisiae deletion strains, locus YML120C, strain ndi1, hits give low values 1.02 | S. cerevisiae deletion strains, locus YML124C, strain tub3, hits give low values 0.969 | S. cerevisiae deletion strains, locus YMR058W, strain fet3, hits give low values 1.02 | S. cerevisiae deletion strains, locus YMR078C, strain ctf18, hits give low values 0.975 | S. cerevisiae deletion strains, locus YMR125W, strain sto1, hits give low values 1.01 | S. cerevisiae deletion strains, locus YMR129W, hits give low values 1.01 | S. cerevisiae deletion strains, locus YMR205C, strain PFK2, hits give low values 1.04 | S. cerevisiae deletion strains, locus YMR223W, strain ubp8, hits give low values 0.984 | S. cerevisiae deletion strains, locus YMR231W, strain pep5, hits give low values 1.02 | S. cerevisiae deletion strains, locus YMR263W, strain SAP30, hits give low values 0.996 | S. cerevisiae deletion strains, locus YMR307W, strain GAS1, hits give low values 0.992 | S. cerevisiae deletion strains, locus YNL067W, strain RPL9B, hits give low values 0.993 | S. cerevisiae deletion strains, locus YNL071W, strain lat1, hits give low values 1.03 | S. cerevisiae deletion strains, locus YNL128W, strain TEP1, hits give low values 0.985 | S. cerevisiae deletion strains, locus YNL153C, strain GIM3, hits give low values 0.988 | S. cerevisiae deletion strains, locus YNL175C, strain NOP13, hits give low values 0.995 | S. cerevisiae deletion strains, locus YNL183C, strain NPR1, hits give low values 0.955 | S. cerevisiae deletion strains, locus YNL197C, strain WHI3, hits give low values 1 | S. cerevisiae deletion strains, locus YNL209W, strain ssb2, hits give low values 1.02 | S. cerevisiae deletion strains, locus YNL224C, strain SQS1, hits give low values 0.99 | S. cerevisiae deletion strains, locus YNL233W, strain BNI4, hits give low values 0.993 | S. cerevisiae deletion strains, locus YNL248C, strain rpa49, hits give low values 1.05 | S. cerevisiae deletion strains, locus YNL250W, strain rad50, hits give low values 0.979 | S. cerevisiae deletion strains, locus YNL271C, strain bni1, hits give low values 0.967 | S. cerevisiae deletion strains, locus YNL298W, strain CLA4, hits give low values 0.965 | S. cerevisiae deletion strains, locus YNL307C, strain MCK1, hits give low values 0.971 | S. cerevisiae deletion strains, locus YNL322C, strain KRE1 (second series), hits give low values 1.01 | S. cerevisiae deletion strains, locus YNR049C, strain mso1, hits give low values 1.02 | S. cerevisiae deletion strains, locus YNR052C, strain pop2, hits give low values 0.971 | S. cerevisiae deletion strains, locus YOL006C, strain TOP1, hits give low values 1.01 | S. cerevisiae deletion strains, locus YOL012C, strain htz1 0.812 | S. cerevisiae deletion strains, locus YOL147C, strain pex11, hits give low values 0.973 | S. cerevisiae deletion strains, locus YOR001W, strain rrp6, hits give low values 0.994 | S. cerevisiae deletion strains, locus YOR061W, strain CKA2, hits give low values 0.988 | S. cerevisiae deletion strains, locus YOR069W, strain VPS5, hits give low values 0.982 | S. cerevisiae deletion strains, locus YOR070C, strain gyp1, hits give low values 1.04 | S. cerevisiae deletion strains, locus YOR080W, strain dia2, hits give low values 1 | S. cerevisiae deletion strains, locus YOR083W, strain WHI5 (second series), hits give low values 1.01 | S. cerevisiae deletion strains, locus YOR083W, strain WHI5, hits give low values 1.03 | S. cerevisiae deletion strains, locus YOR106W, strain vam3, hits give low values 1.05 | S. cerevisiae deletion strains, locus YOR136W, strain idh2, hits give low values 0.986 | S. cerevisiae deletion strains, locus YOR144C, strain elg1, hits give low values 0.981 | S. cerevisiae deletion strains, locus YOR184W, strain ser1, hits give low values 0.97 | S. cerevisiae deletion strains, locus YOR231W, strain MKK1, hits give low values 0.979 | S. cerevisiae deletion strains, locus YOR265W, strain rbl2, hits give low values 1.01 | S. cerevisiae deletion strains, locus YOR270C, strain vph1, hits give low values 1.05 | S. cerevisiae deletion strains, locus YOR290C, strain snf2, hits give low values 1.05 | S. cerevisiae deletion strains, locus YOR316C, strain cot1, hits give low values 0.969 | S. cerevisiae deletion strains, locus YPL051W, strain arl3, hits give low values 1.04 | S. cerevisiae deletion strains, locus YPL078C, strain atp4, hits give low values 1.04 | S. cerevisiae deletion strains, locus YPL106C, strain sse1, hits give low values 1.05 | S. cerevisiae deletion strains, locus YPL240C, strain hsp82, hits give low values 1.02 | S. cerevisiae deletion strains, locus YPL241C, strain CIN2, hits give low values 0.992 and 1 | S. cerevisiae deletion strains, locus YPL256C, strain CLN2, hits give low values 0.97 | S. cerevisiae deletion strains, locus YPR119W, strain clb2, hits give low values 0.986 | S. cerevisiae deletion strains, locus YPR141C, strain kar3, hits give low values 0.961 | S. cerevisiae deletion strains, locus YPR163C, strain tif3, hits give low values 0.965 | S. cerevisiae deletion strains, locus YPR167C, strain met16, hits give low values 0.977 | S. cerevisiae deletion strains, strain wtn01, hits give low values 0.953 | S. cerevisiae strains, strain wild type, hits give low values 1
